This is part of a sample that, as a whole, favours compounds with a hit. Of some 83,000 tested, about 20% had one in any assay.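 A percent growth of 40 corresponds to 60% growth inhibition; 0 means no net growth; -100 means all cells died. Active threshold: below 10.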 A number with no mark means an inactive call. Activity calls are given as the source filed them.

This is an account of results in PubChem BioAssay (NCI).

Holding throughout (experiment): NCI-60 one-dose screen, 48 h (100 = growth as untreated, 0 = no growth, -100 = all killed)
Details in all cases: 10 µM unless noted

For test [1], the system named is NCI-H23 lung.
Test [2] relates to NCI-H226 lung.
For test [3], the system named is NCI-H322M lung.
In test [4] the test system is HOP-62 NSCLC.
For test [5], the system named is NCI-H460 lung.
The subject of test [6] is HOP-92 NSCLC.
The test system of test [7] is 786-0 renal.
Test [8] has as its system COLO 205 colon.
For test [9], the system named is DU-145 prostate.
Test [10] has as its system K-562 leukemia.
Test [11] has as its system MALME-3M melanoma.
In test [12] the test system is MDA-MB-231 breast.
Test [13] has as its system RXF 393 renal.
For test [14], the system named is SF-268 CNS.
For test [15], the system named is SF-295 CNS.
For test [16], the system named is SF-539 CNS.
In test [17] the test system is M14 melanoma.
Test [18] concerns A549/ATCC NSCLC.
The subject of test [19] is UACC-257 melanoma.

For the compound `CCN(C(=O)CCl)C(C)(C)C(SSSC(c1ccc(Cl)cc1)C(C)(C)N(CC)C(=O)CCl)c1ccc(Cl)cc1` (stereo not drawn), the growth in test [1] is 93.6%; in [2] it was 104%; in test [3], 87.7%; in test [4] it was 86.6%; in test [5] it was 81.1%; in test [6], 47%. Also, the growth in test [7] was 79.7%; in test [8], 56.8%; in test [9], 85.5%; in test [10] it was 0.579% (active); in test [11], 28.9%; in test [12] it was 73.7%. Also, the growth in test [13] is 48.6%; in test [14], 91.1%; in [15], 89.5%; in [16] it was 87.7%; in test [17], -15.9% (active).

Regarding `O=C1OC(/C=C/c2ccccc2)=NC/1=C/c1ccccc1[N+](=O)[O-]`, the growth was 106% in test [1]; 93.3% in test [2]; 84.6% in [3]; 91.4% in test [4]; 103% in test [5]; 81.2% in test [6]. The growth in [7] was 97.6%; in [8] it was 98%; in test [9], 105%; in test [10], 106%; in [11] it was 96.9%; in [12], 99%. The growth was 116% in test [13]; 99.7% in test [14]; 97.4% in [15]; 89.8% in test [16]; 99.6% in test [17].

Consider `COc1cc(OC)cc(-c2ccc(-c3ccc(C(=N)N)s3)s2)c1`, for which the growth was -75.7% (active) in test [1]; -65.3% (active) in [2]; -86.7% (active) in test [3]; -88.1% (active) in [4]; -71.6% (active) in [5]; -71% (active) in test [6]. Further, the growth in test [7] was -80.4% (active); in [8], -78.1% (active); in [9], -74.2% (active); in test [10] it was -35.7% (active); in test [11] it was -73.8% (active); in test [12], -80.5% (active). In addition, the growth in [13] was -73.9% (active); in [14] it was -76.5% (active); in test [15] it was -78.5% (active); in test [16], -92.2% (active).

`O=C(CCCN1CCC(O)(c2ccc(Br)cc2)CC1)c1ccc(F)cc1`: the growth in test [1] is 68.3%; in [2] it was 99.5%; in test [3] it was 81.8%; in [4] it was 64.3%; in [5], 76.8%; in [6], 98.9%. The growth in test [18] is 73.5%; in test [7], 69%; in [11] it was 86.8%; in test [12] it was 40.7%; in test [13], 49.8%; in [14], 83.4%. Besides, the growth in test [15] was 54.7%; in test [16] it was 77.8%; in test [19], -21.9% (active); in test [17], 18.6%.

`O=C(N/N=C/c1ccc([N+](=O)[O-])o1)c1ccc(O)cc1`: the growth in test [1] is 41.5%; in test [2], 89.7%; in [3] it was 65.6%; in [4], 30.3%; in test [5], 18.8%; in test [6] it was 103%. Also, the growth was 36.9% in [18]; 63.4% in [7]; -34.9% (active) in test [11]; 57.9% in test [12]; 82.5% in test [13]; 12.6% in test [14]. Further, the growth in test [15] was 49.8%; in test [16], 8.11% (active); in [19] it was 17.1%; in test [17], 4.75% (active).

For `O=C(CC(=O)c1ccccc1F)Nc1ccc([N+](=O)[O-])cc1`, the growth was 105% in test [1]; 86.2% in test [2]; 91.5% in [3]; 114% in [4]; 104% in test [5]; 79.6% in test [6]. Also, the growth in test [7] was 101%; in test [8], 105%; in test [9], 119%; in [10], 91.9%; in test [11], 93.6%; in test [12], 103%. Moreover, the growth in [13] is 103%; in test [14], 105%; in test [15], 98%; in test [16], 93.2%; in [17] it was 100%.

In the case of `FC(F)(F)c1cc(-c2nnc3n2N=C(Cl)CS3)cc(C(F)(F)F)c1`, the growth in [1] was 93%; in test [2], 99.8%; in test [3], 111%; in [4], 98.5%; in [5], 107%; in test [6] it was 102%. Besides, the growth is 93.5% in [7]; 96.5% in test [8]; 112% in test [9]; 83.4% in test [10]; 99% in test [11]; 112% in [12]. The growth is 115% in test [14], 109% in [16] and 84.6% in test [17].

As for `CCS(=O)(=O)Nc1cccc(Nc2c3cccc(C)c3nc3c(C)cccc23)c1OC`, the growth in test [1] was 11.1%; in test [2], -6.89% (active); in test [3], 49.1%; in test [4] it was 8.84% (active); in [5] it was 3.23% (active); in test [6], -11.8% (active). Besides, the growth was -42.1% (active) in [7]; 27.1% in test [8]; 2.74% (active) in test [9]; 8.19% (active) in [10]; 21.5% in test [11]; 59.9% in [12]. Also, the growth in test [13] is 34.6%; in [14], 20.4%; in test [15] it was -7.84% (active); in test [16], -41.3% (active); in [17], 17.2%.

As for `ClC1=NC(Cl)C(Cl)=N/C1=N\c1ncn[nH]1` (stereo not drawn), the growth in test [1] is 62.8%; in test [2], 106%; in [3] it was 89.2%; in test [4], 39.3%; in test [5] it was 73.3%; in test [6], -60% (active). Moreover, the growth in [7] is 81.2%; in test [8] it was -76.4% (active); in test [9], -78.9% (active); in test [10] it was -48% (active); in [11], -64.3% (active); in test [12], 72.7%. Also, the growth in test [13] was -64.6% (active); in test [14], 33.8%; in test [15], 101%; in test [16] it was 67.5%; in test [17] it was 39.2%.
